Measurements: PubChem BioAssay AID2130 (The Scripps Research Institute Molecular Screening Center, 2009)
Screen size: about 320,000 compounds; about 1,700 (0.53%) were called active. The full list was thinned out, with actives kept by preference. A number with no mark means an inactive call.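 Rule for the calls: active = inhibition above the campaign mean of all compounds plus 3 SD (cut at about 26% in these data); inactive = the rest.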

What follows are compounds tested against Protein phosphatase methylesterase 1 (Homo sapiens) (UniProt Q9Y570) (assay: human PME-1 methylesterase blockers – biochemical, fluorescence polarization, FP-Rh probe, HTS, primary screen (AID 2130;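 note: competitive labeling of PME-1 active site by serine hydrolase directed probe; 0% = PME-1 with DMSO and 100% = wells lacking PME-1 enzyme; inhibitors block probe labeling so polarization falls and inhibition rises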)). Details: recombinant PME-1, FP-Rh probe fluorescence polarization; at 5.9 µM; hits give high values.
Chain of Protein phosphatase methylesterase 1 (Homo sapiens) (Q9Y570 whole entry, looked up): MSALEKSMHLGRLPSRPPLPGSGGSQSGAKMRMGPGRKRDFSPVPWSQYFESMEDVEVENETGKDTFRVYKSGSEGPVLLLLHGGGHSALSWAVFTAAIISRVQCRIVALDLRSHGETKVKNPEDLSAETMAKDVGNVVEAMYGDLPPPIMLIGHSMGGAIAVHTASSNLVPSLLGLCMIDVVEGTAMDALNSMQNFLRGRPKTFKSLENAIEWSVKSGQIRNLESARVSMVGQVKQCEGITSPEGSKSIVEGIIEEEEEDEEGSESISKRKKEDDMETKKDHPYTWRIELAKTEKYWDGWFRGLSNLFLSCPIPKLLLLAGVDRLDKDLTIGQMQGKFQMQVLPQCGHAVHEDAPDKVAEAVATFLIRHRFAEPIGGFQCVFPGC

Compared with `CC(=O)N1CC[n+]2c(-c3ccc([N+](=O)[O-])cc3)csc21`, `O=C(CCn1nnc2ccccc21)OCC(=O)c1ccc([N+](=O)[O-])cc1` is lower in inhibition: -1.65% for the first, -1.86% for the second.

Going from `COc1cc(NS(=O)(=O)c2ccc(NC(=O)c3ccc([N+](=O)[O-])cc3)cc2)ncn1` to `COc1ccc(NS(=O)(=O)c2cc(C(=O)Nc3ccccc3C(=O)O)ccc2C)cc1`, the inhibition falls from 4.2% to -3.94%.

Compared with `Cc1ccc(NC(=O)Cc2nnc(SCC(=O)Nc3nncs3)n2C)cc1`, `CCc1nnc(NC(=O)CSc2nc(SC)ns2)s1` is lower in inhibition: 5.14% for the first, -0.14% for the second.

Going from `Cc1cc(C(=O)OCC(=O)Nc2ccc(F)c(F)c2)c(C)o1` to `COC(=O)[C@H](C)NC(=O)Nc1ccc(OC(F)(F)F)cc1`, the inhibition rises from -2.42% to 0.46%.

Compared with `CONC(=O)c1cc(OCC(F)(F)F)ccc1OCC(F)(F)F`, `CCOc1ccc(S(=O)(=O)N(CC(=O)NCC(F)(F)F)Cc2ccco2)cc1` is higher in inhibition: -6.8% for the first, -1.32% for the second.

Compared with `CN(Cc1ccccc1)C(=O)c1ccc(NC2=NC3CS(=O)(=O)CC3S2)cc1` (stereo not given), `COC(C(=O)Nc1ccc(C(C)=O)cc1)c1ccccc1` (stereo not given) is lower in inhibition: 0.07% for the first, -5.79% for the second.

First: O=C(CCc1nnc2ccc(NCCCN3CCCC3=O)nn12)NCc1ccccc1Cl
Second: O=C(NCCCN1CCCCC1)C1CC(=O)N(CCc2ccccc2)C1 (stereo not given)
The inhibition of the first is lower: -0.36% for the first, 0.2% for the second.

Going from `Cc1ccc(N(C(=O)C(F)(F)F)C(C(=O)NC2CCCCC2)c2ccncc2)cc1C` (stereo not given) to `N#CCCN(C(=O)COC(=O)C1CCN(c2ccc(C(F)(F)F)cn2)CC1)c1ccc(F)cc1`, the inhibition falls from 3.24% to 1.79%.

First: O=S1(=O)CCOC[C@H](CC2CCCCC2)N1Cc1ccc(F)cc1
Second: Cc1occc1C(=O)NC1CCCN(Cc2ccc(CC(C)C)cc2)C1 (stereo not given)
The inhibition of the first is lower: 1.92% for the first, 5.69% for the second.

Going from `CCOC(=O)c1c(N)sc(C(C)=O)c1C` to `CCc1nnc(NC(=O)c2sc3nc(C)cc(COC)c3c2N)s1`, the inhibition falls from 3.77% to -5.69%.

Compared with `COC(=O)c1sc(=S)n(-c2ccc(Cl)cc2)c1C`, `CCc1ccc(C(=O)CSc2nnc(C)c(=O)[nH]2)cc1` is lower in inhibition: -0.65% for the first, -6.05% for the second.

First: COc1cccc(CNC(=O)CN2C(=O)NC(Cc3ccccc3)(c3ccccc3)C2=O)c1 (stereo not given)
Second: COc1ccc(C2Nc3ccccc3C(=O)N2Cc2ccccc2)cc1Cn1nnc2ccccc21 (stereo not given)
The inhibition of the first is lower: -2.37% for the first, 8.54% for the second.

First: Cc1ccc(-c2ccnc3[nH]n(-c4ccccc4)c(=O)c23)cc1
Second: CCOc1cc(/C=N/NC(=O)c2cc(-c3ccccc3)nc3ccccc23)ccc1O
The inhibition of the first is higher: -2.99% for the first, -7.58% for the second.

Compared with `Cc1cc(C)c(C2C3=C(Nc4c2c(C)nn4-c2ccccn2)c2ccccc2C3=O)c(C)c1` (stereo not given), `Cc1cc(C)c2nc3nc(C)cc(C)c3c(N)c2c1` is higher in inhibition: -4.18% for the first, -3.32% for the second.

Compared with `CSc1nc2nc(-c3cccc(C(F)(F)F)c3)ccn2n1`, `FC(F)(F)c1cccc(-c2nc(COc3ccc(Cl)cc3Cl)no2)c1` is higher in inhibition: -7.13% for the first, -0.04% for the second.

Going from `COC(=O)CSc1nc2c(c(C3CC=CCC3)c1C#N)CCC2` (stereo not given) to `CCOC(=O)Cc1c(C)nc2c(C#N)c(C)nn2c1C`, the inhibition rises from -1.86% to -0.83%.

Compared with `CCOC(=O)N1CCN(C(=O)COCc2cc(-c3ccc4c(c3)OCO4)on2)CC1`, `Cc1ccccc1N1CC(C(=O)Nc2ccc3c(c2)OCO3)CC1=O` (stereo not given) is higher in inhibition: -4.28% for the first, 0.7% for the second.

First: CCCCN(CCCC)CCNC(=O)CN1C(=O)COc2ccc(S(=O)(=O)N3CCOCC3)cc21
Second: O=C(CNCc1cccs1)Nc1cc(S(=O)(=O)N2CCCC2)ccc1Cl
The inhibition of the first is lower: -2.01% for the first, 22% for the second.

Going from `O=C(O)c1ccccc1N=N/C(=N/Nc1cc(S(=O)(=O)O)ccc1O)c1ccccc1` to `Cc1ccc(N(Cc2ccc(C(=O)Nc3ccccc3C(=O)NCc3ccco3)cc2)S(C)(=O)=O)cc1C`, the inhibition falls from 13.7% to -28.2%.

Compared with `Cc1cccc(COc2ccccc2/C=N/Nc2ccc([N+](=O)[O-])cc2)c1`, `COc1cc2ccccc2cc1C(=O)Nc1ccc(NC(=O)c2cccs2)cc1` is lower in inhibition: 11.9% for the first, -34% for the second.

Compared with `COCCNC(=O)c1ccccc1NS(=O)(=O)c1ccc(C)c([N+](=O)[O-])c1`, `O=C(NCCc1c[nH]c2ccccc12)c1cccc(Br)c1` is higher in inhibition: -1.62% for the first, 4.14% for the second.

Going from `COCCN(C(=S)Nc1cccc(Cl)c1C)C(C)c1ccco1` (stereo not given) to `COC(=O)COc1ccc2c(c1C)O/C(=C\c1ccco1)C2=O`, the inhibition rises from -13.2% to -9.46%.

First: CCCN(C(=O)CSc1nnnn1C)c1c(N)n(Cc2ccccc2)c(=O)[nH]c1=O
Second: Nc1c(N(Cc2ccco2)C(=O)c2cccc(F)c2)c(=O)[nH]c(=O)n1Cc1ccccc1
The inhibition of the first is lower: 0.95% for the first, 3.17% for the second.

Compared with `COc1ccc(N2C(=O)c3ccccc3NC2c2ccc(OC)c(CN3CCOCC3)c2)cc1` (stereo not given), `COc1ccc(CN(Cc2ccc(OC)cc2)C(=O)c2cccs2)cc1` is higher in inhibition: -3.55% for the first, 4.18% for the second.

First: O=C(NCCc1ccccn1)c1nc(Cn2cc([N+](=O)[O-])cn2)no1
Second: Cc1cc(NC(=O)COc2ccccc2C#N)no1
The inhibition of the first is lower: -4.02% for the first, -1.79% for the second.

Going from `Cc1ccc(-c2ccnc3nc(Sc4ncc(C(F)(F)F)cc4Cl)nn23)cc1` to `Clc1ccc(-c2cc(COc3ccccc3)no2)cc1Cl`, the inhibition falls from -0.19% to -8.92%.

Going from `COC/C=C/C1=CC2=CC(=O)C(C)(OC(=O)CCC(=O)OC)C(=O)C2=CO1` (stereo not given) to `COc1ccc(C(=O)CC(=O)C(=O)Nc2cc([N+](=O)[O-])ccc2OC)cc1`, the inhibition falls from -1.35% to -2.97%.

Compared with `COc1ccccc1OCCn1c(SCC(N)=O)nc2ccccc21`, `COc1ccc(NC(=O)[C@H](NC(=O)[C@@H]2Cc3ccccc3CN2)c2ccccc2)cc1` is higher in inhibition: -4.12% for the first, -3.82% for the second.

First: CS(=O)(=O)N(CC(=O)Nc1ccc(F)cc1F)c1cccc([N+](=O)[O-])c1
Second: CN(Cc1c(F)cccc1Cl)S(=O)(=O)c1cccs1
The inhibition of the first is lower: -2.56% for the first, 4.21% for the second.

Going from `CSCCC(NS(=O)(=O)/C=C/c1ccccc1)C(=O)N1CCC(C)CC1` (stereo not given) to `CCc1ccccc1OCC(=O)Nc1ccc(C)c(S(=O)(=O)N2CCCCCC2)c1`, the inhibition falls from 6.82% to -30.7%.

First: CCc1nnc(NC(=O)c2cccc(S(=O)(=O)N(C)c3ccc(OC)cc3)c2)s1
Second: Cc1csc2nc(COC(=O)c3cccc(N(C)C)c3)cc(=O)n12
The inhibition of the first is lower: -0.95% for the first, 3.78% for the second.

Going from `COc1cc(/C=N/NC(=O)c2ccc(N3CCCC3=O)cc2)ccc1O` to `Cn1nccc1NC(=O)Nc1ccc(OC(F)(F)F)cc1`, the inhibition rises from 5.91% to 8.73%.

Going from `CCOC(=O)[C@H]1CCC[C@@H](NS(=O)(=O)c2ccc(NC(C)=O)cc2)C1` to `O=C(NCCS(=O)(=O)N1CCN(c2ccccc2F)CC1)c1ccc(Br)o1`, the inhibition rises from 1.52% to 3.82%.

Going from `CN(C)C(=O)c1ccc2c(c1)C1C3CCC(C3)C1C(c1ccccc1)N2` (stereo not given) to `Cc1cc(C)cc(NC(=S)NCc2ccc(F)cc2)c1`, the inhibition falls from 8.08% to 7.45%.

Going from `CCN(CC)C(=O)CSC(Nc1cccc(F)c1)=C(C#N)C#N` to `CCN=C1S/C(=C\c2cc(Br)ccc2OCC(=O)OCC)C(=O)N1CC`, the inhibition rises from -5.27% to 3.9%.

First: CCOC12CC(C)(C)CC(C)(CC3=C1C(=O)CC(C)(C)C3)C2 (stereo not given)
Second: CC(C)CCOc1ccc(C(=O)C[N+]2(C)CCOCC2)cc1
The inhibition of the first is higher: 2.34% for the first, 1.1% for the second.

`O=c1c2sccc2nc(SCc2cc(=O)n3ccccc3n2)n1-c1ccc(Br)cc1` showed an inhibition of 6.68%.

With `COCCOC(=O)c1sc(=S)n(CCOC)c1N` the inhibition was 35% (active).
`Cc1ccc(C2C3=C(Nc4[nH]n(-c5ccccc5)c(=O)c42)c2ccccc2C3=O)cc1` (stereo not given) was tested, and the inhibition was 36.4% (active).
With `Cc1ccc(NS(=O)(=O)c2ccc(N/N=C/c3ccccc3OCC(=O)O)c([N+](=O)[O-])c2)c(C)c1` the inhibition was 78.2% (active).
In the case of `COc1ccc(C2Nc3ccccc3C(=O)N2c2ccc(F)cc2)cc1Cn1nnc2ccccc21` (stereo not given), the inhibition is reported as 30.4% (active).
For `COc1ccc(NC(C(=O)Nc2cccc(C(C)=O)c2)c2ccccc2)cc1` (stereo not given), the inhibition was 34.5% (active).
For `CCc1ccc2nc3sc(C(=O)Nc4nnc(CC)s4)c(N)c3cc2c1`, the inhibition was 65.8% (active).
`COc1ccc(C(=O)Nc2ccccc2C(=O)N/N=C/c2ccc(O)c(OC)c2)cc1` was tested, and the inhibition was 33.6% (active).
`COc1ccc(NS(=O)(=O)c2cc(NC(=O)CC(=O)c3ccc([N+](=O)[O-])cc3)ccc2C)cc1` was tested, and the inhibition was 27% (active).
`COc1ccc(CCNC(=O)/C(C#N)=C2\N=C(NC(=O)c3cccs3)c3ccccc32)cc1` was tested, and the inhibition was 28.2% (active).
In the case of `Cc1cc(C)cc(NC(=S)NCCc2c[nH]c3ccccc23)c1`, the inhibition is reported as 26.7% (active).
`CCc1cccc(CC)c1NC(=O)COc1ccccc1C(=O)c1cc(C#N)c(=O)n(C2CCCCC2)c1` was tested, and the inhibition was 26.5% (active).
In the case of `O=C(Nc1ccc(OC(F)(F)F)cc1)c1ccc2c(c1)no[n+]2[O-]`, the inhibition is reported as 32% (active).
